Source: PubChem BioAssay (several laboratories)
An excerpt weighted towards active compounds, which were near 3.8% of everything screened.
tim23-1 inh = growth inhibitors of tim23-1 mutant yeast. S. cerevisiae tim23-1 growth, BacTiter-Glo luminescence, 24 h. inhibition, % at 20 µM. hit rate 1.3% among 330,000. AID 463212;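 active means growth inhibition of the mutant yeast at or above 50%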;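 further: temperature-sensitive mutant grown at 25 °C; plate controls were DMSO-treated mutant yeast for no effect and medium wells lacking yeast for full effect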
tim10-1 inh = inhibits growth of tim10-1 mutant yeast. S. cerevisiae tim10-1 ts strain growth, BacTiter-Glo, 24 h. inhibition, % at 20 µM. hit rate 2.2% among 330,000. AID 463190;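 active means inhibition of at least 40%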;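 further: mutant grown at 25 °C; 0% = DMSO wells with yeast and 100% = wells holding no yeast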
CR mimetic SO = caloric restriction mimetics inhibiting age-related superoxide in yeast; superoxide response (% of plate mean), % at 10 µM; hit rate 0.18% among 330,000; S. cerevisiae aged cells, superoxide DHE fluorescence; stronger effect = lower value; AID 2690;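 active means superoxide response under a set limit, about three screen SD below normal, cut at about 65% in these data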;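 further: yeast aged for seven days with compound at 30 °C before DHE staining; 100% = average MFI of all compound-treated wells on the plate with controls excluded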
TIM10 inh = TIM10 yeast growth inhibition; S. cerevisiae TIM10 strain growth, BacTiter-Glo luminescence, 24 h; inhibition, % at 10 µM; hit rate 1.4% among 330,000;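 active means inhibition of 40% or more at the single tested concentration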;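 further: wild-type TIM10 isogenic control strain grown at permissive 25 °C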
NLRP3 yeast inh = NALP3 inhibition in yeast; inhibition, % at 10 µM; AID 2825; Yeast reconstituted NLRP3/ASC/caspase-1, beta-gal luminescence, 24 h; hit rate 0.39% among 330,000;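 active means inhibition of 50% or more; inactive means inhibition below 50%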;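 further: plate controls were induced DMSO wells for no effect and uninduced yeast grown without galactose for full effect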
tim10 confirm = TIM10 yeast growth inhibition, confirmed; shares compounds with TIM10 inh; S. cerevisiae tim10 strain growth, BacTiter-Glo luminescence, 24 h; inhibition, % at 10 µM; hit rate 63% among 4,600; AID 463215;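 active means inhibition of yeast growth at or above a set limit in either of two replicates at 10 µM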;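 further: this counterscreen used the strain with wild-type TIM10; 0% = yeast with DMSO and 100% = medium wells lacking yeast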
tim23-1 confirm = confirmation of tim23-1 mutant yeast growth inhibitors; shares compounds with tim23-1 inh; S. cerevisiae tim23-1 growth, BacTiter-Glo luminescence, 24 h; inhibition, % at 20 µM; hit rate 83% among 4,400; AID 463218;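 active means inhibition above about 39% in either of two replicate wells at 20 µM, limit read from the data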;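 further: temperature-sensitive tim23-1 mutant grown at 25 °C; 0% = DMSO wells with yeast and 100% = medium wells without yeast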
The depositor's hits bear a star; i = inactive; · = no result shown.

SMILES	tim23-1 inh	tim10-1 inh	CR mimetic SO	TIM10 inh	NLRP3 yeast inh	tim10 confirm	tim23-1 confirm
COc1cccc2cc(C(=O)NCCc3ccccc3)oc12	62.0*	31.8	107.7	50.3*	38.4	37.4*	76.7*
O=C(COc1ccc(Cl)cc1Cl)NC(=O)NC1CCCC1	49.4	35.3	·	12.1	12.2	·	·
CCOc1cc(C(=O)N2CCC(CC3CC(c4cccc(Br)c4)=NO3)(C(=O)NCC3CCCCC3)CC2)cc(OCC)c1OCC (stereo unspecified)	0.2	-10.9	96.7	7.2	10.1	·	·
Cc1noc(C)c1NC(=O)N(C)C[C@@H]1Oc2ccc(NS(=O)(=O)c3c(C)noc3C)cc2C(=O)N([C@H](C)CO)C[C@H]1C	-12.0	-5.8	110.8	1.7	-2.2	·	·
Cc1cccc(/C(N)=N/OC(=O)c2ccc(F)cc2)c1	69.6*	38.3	107.8	73.4*	14.3	79.8*	44.7*
CCCc1ccc(O)c(N=Cc2cc(Br)cc(OCC)c2O)c1	56.5*	37.4	77.1	43.1*	31.6	32.9*	74.3*
CN(C(=O)CN1C(=O)c2ccccc2S1(=O)=O)C1CCCCC1	16.6	8.1	102.1	-2.2	18.3	·	·
CCc1ccc(NC2=CC(=O)C(=O)c3ccccc32)cc1	1.8	8.0	·	25.3	35.8	·	·
CSc1ccc(/C=C(\NC(=O)c2ccccc2)C(=O)NCCN2CCOCC2)cc1	1.9	-7.5	79.9	0.3	5.3	·	·
COn1c(=O)c(-c2cccs2)[n+]([O-])c2ccccc21	51.5*	36.2	88.5	43.4*	21.7	1.1	63.7*
O=C(Nc1cccc(-c2csc(Nc3ccccc3)n2)c1)c1ccccc1	53.8*	32.7	100.7	47.9*	27.9	44.0*	45.5*
COc1ccccc1N1CC(C)(C)C(=O)N(C(=O)c2ccc(C)cc2)C1=S	49.2	36.7	97.7	42.6*	28.3	44.9*	·
CC1=NOC(=O)/C1=C/c1ccc(N(C)C)cc1	28.3	10.0	94.2	-14.0	9.9	·	·
NC(=O)c1c(NC(=O)c2ccccc2F)sc2c1CCCC2	54.2*	28.7	108.0	21.8	37.4	·	49.0*
COc1ccccc1C(=O)NC(=S)Nc1cccc2cc(O)ccc12	53.5*	33.1	120.3	18.8	26.3	·	46.0*
Cc1cc2ccccn2c1C(=O)c1cc([N+](=O)[O-])cc([N+](=O)[O-])c1	56.5*	39.4	99.9	37.9	11.9	·	66.8*
O=C/C=C/c1c(-c2ccccc2)cc2oc3ccccc3cc1-2	50.5*	39.4	95.1	36.0	0.8	·	58.8*
CC(=O)N[C@H]1[C@H](Oc2ccc3c(c2)CCC2C3CC[C@]3(C)C(=O)CCC23)O[C@H](CO)[C@@H](O)[C@@H]1O (stereo partly specified)	8.2	-4.2	106.0	7.3	29.8	·	·
CC12CC3CC(C)(C1)CC(C(=O)NC(=S)N1CCCCC1)(C3)C2	51.0*	24.9	110.2	41.5*	24.6	13.6	32.2
CCN(C(=O)COC(=O)/C=C/c1c(C)nn(Cc2ccc(C)cc2)c1C)C1CCS(=O)(=O)C1 (stereo unspecified)	-4.8	7.3	96.3	3.3	5.3	·	·
CCc1cccc2c(C(=O)CCl)c[nH]c12	53.9*	29.5	91.0	42.0*	-20.3	27.5	54.0*
COc1cccc(C(=O)Nc2nnc(-c3cccs3)s2)c1	-21.0	-17.0	102.7	-26.9	6.9	·	·
COc1ccc(C2CC2/C(=N/O)c2ccccc2)cc1 (stereo unspecified)	14.9	17.0	82.5	-11.0	19.2	·	·
S=C(NCCSCc1ccccc1Cl)Nc1ccccc1	34.2	29.2	104.9	38.3	18.1	·	·
COc1ccc(CN(CCC(C)C)S(=O)(=O)c2ccccc2Br)cc1	34.1	21.3	91.8	-21.4	·	·	·
SMILES	tim23-1 inh	tim10-1 inh	CR mimetic SO	TIM10 inh	NLRP3 yeast inh	tim10 confirm	tim23-1 confirm
O=C(CCl)Nc1cccc(-c2cnc3ccccc3n2)c1	63.3*	34.2	130.9	40.4*	-3.6	0.5	40.4*
CCOc1ccc2cc(C#N)c(SCC(=O)N3CCC(C)CC3)nc2c1	52.4*	35.7	i	59.0*	9.1	13.8	50.0*
CCc1cccc(C)c1NC(=O)Cn1nc(C)n2cccc2c1=O	-1.8	5.1	94.2	1.5	7.9	·	·
O=C(CCc1ccccc1)NCCc1ccc(F)cc1	5.1	11.3	104.8	3.4	38.1	·	·
CCOC(=O)C1CCN(C(=O)c2cc3cc4ccc(OC)cc4nc3o2)CC1	67.7*	34.8	113.1	41.5*	30.1	36.9*	67.4*
CCC1(C)Cc2c(sc3nc(SC)[nH]c(=S)c23)CO1 (stereo unspecified)	34.3	37.6	92.8	37.1	8.2	·	·
CC(=O)Nc1ccc(/C=C2\CCc3ccccc3C2=O)cc1	61.4*	34.2	90.6	41.0*	29.9	36.3*	46.0*
N/C(=N\OC(=O)c1cc(Br)ccc1Cl)c1ccccn1	62.2*	27.5	113.3	45.2*	-1.0	65.2*	45.5*
CCn1cnc2cc(NCc3ccc(C)cc3)ccc21	6.4	-18.4	144.8	3.6	-12.5	·	·
COC(=O)c1ccccc1NC(=O)c1ccccc1OC	51.2*	36.7	105.7	0.1	34.8	·	32.0
Cc1ccccc1-c1noc(-c2ccc(O)cc2)n1	87.7*	30.5	94.8	48.2*	21.4	61.5*	73.2*
COc1ccc(OC)c(NC(=O)C(=O)NNC(=O)C23CC4CC(CC(C4)C2)C3)c1	-8.3	17.4	96.8	8.8	17.5	·	·
COc1cccc(-c2nc(CS(=O)(=O)CC(=O)NCCCN3CCOCC3)c(C)o2)c1	-0.7	12.2	79.4	-9.7	2.2	·	·
Cc1cc(C#N)c2ccccc2n1	0.0	0.9	118.8	2.7	-18.6	·	·
Oc1ccccc1-c1nc(NC2CCCC2)c2ccccc2n1	64.4*	29.6	102.3	44.0*	0.6	35.1*	57.5*
COc1ccc(-c2nc(N)nc(C(F)(F)F)c2-c2cscn2)c(O)c1	4.1	-11.6	100.4	-5.0	5.0	·	·
NS(=O)(=O)c1ccc(N2N=C(c3ccccc3)CC2c2cccc(Cl)c2)cc1 (stereo unspecified)	52.6*	24.1	91.2	17.1	·	·	31.2
CCCCNC(=O)C1CCN(c2nc(C)cc(C)n2)CC1	2.0	3.8	92.2	-0.6	2.6	·	·
Cn1cc([N+](=O)[O-])c(C(=O)Nc2cc(Oc3ccccc3)cc([N+](=O)[O-])c2)n1	·	·	89.8	·	·	·	·
N/C(=N\OC(=O)c1ccc(Cl)cc1[N+](=O)[O-])c1ccccn1	77.4*	6.7	103.7	62.3*	9.4	70.8*	71.4*
O=c1c2ccc([N+](=O)[O-])cc2ncn1CCOc1ccccc1	26.8	27.0	90.4	-1.4	-0.3	·	·
O=C(CN1C(=O)C2CC=CCC2C1=O)Nc1ccc(OC(F)(F)F)cc1 (stereo unspecified)	-28.1	6.5	99.7	3.0	12.3	·	·
CC(C)CC1NC(=O)N(CC(=O)NC2CCCc3ccccc32)C1=O (stereo unspecified)	14.7	-4.6	94.3	-4.9	3.9	·	·
